Bioassay records: PubChem BioAssay, National Center for Advancing Translational Sciences (NCATS)
Marburg entry inh = inhibitors of Marburg virus binding or cell entry; Marburg virus pseudotyped entry inhibition, cell reporter; Potency, µM (doses to about 37.8 µM), usual class: inhibitors; hit rate 1.8% among 300,000; AID 540276; calls by dose curve; tested in HEK293 cells
HCV inh = blocks hepatitis C virus | Huh7.5.1 HCVcc-Cre infection, luciferase reporter, 44 h | Potency, µM (titrated, usually from 41.8 µM), usual class: inhibitors | hit rate 3.4% among 340,000 | AID 651820; active = well fitted inhibition curve with a large enough effect; inconclusive = small, poorly fitted or top-dose-only effect, or another doubt; inactive = no such curve, though single readings can be large or run the other way
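Compounds are dispensed onto cells plated 4 h earlier at 1,000 per well, with HCVcc-Cre virus (about 0.5 moi) added next. Following 44 h of culture, luminescent signal is measured for 15 sec after 15 min with substrate at room temperature.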
FMDV antiviral = foot and mouth disease virus antiviral activity. FMDV antiviral cell-based qHTS. Potency, µM (doses to about 57.9 µM), most hits filed as inhibitors. hit rate 1.2% among 410,000; calls by dose curve; tested in HEK293T cells; also: read-out not given here; nearly all actives have a fitted effect of over 45% in size
LASV entry inh = inhibitors of Lassa virus binding or cell entry. Lassa virus pseudotype entry inhibition, cell reporter. Potency, µM (doses to about 37.9 µM), most hits filed as inhibitors. hit rate 1.2% among 300,000. AID 540256; calls by dose curve; tested in HEK293 cells; also: nearly all actives have a fitted effect of over 50% in size
HCMV inh = human cytomegalovirus inhibition | HFF cells, HCMV-luciferase reporter, 72 h; stronger effect = lower value | activity change, negative = inhibition, % at 57.5 µM | hit rate 4.5% among 410,000; in the data active = activity change below about -60%; inconclusive = no clear call, values can overlap the other calls; inactive = above about -39%
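Screen run at 2 compound doses on HFFs infected with reporter HCMV, MOI 1 PFU/cell. Luciferase activity from cell lysates at 72 h post infection gave inhibition relative to buffer-only and Salinomycin wells.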
Each line names hits and unclear results; the compound was inactive in the other large screens. Hits are enriched below; roughly 7.9% of the tested compounds scored in any of these assays.

CCOc1cc(/C=N/O)cc(Br)c1OCC	HCV inh inconclusive
COc1ccc(S(=O)(=O)n2nc(-n3c(C)ccc3C)c3c(F)cccc32)cc1OC	Marburg entry inh 8.9µM, HCV inh inconclusive, LASV entry inh inconclusive
COc1ccc(-c2cc(C(=O)Nc3ccc(S(=O)(=O)Nc4ncccn4)cc3)c3ccccc3n2)cc1	none (no result: Marburg entry inh, LASV entry inh)
Cc1nc(CC(=O)c2ccc(O)c(C)c2O)cs1	none (no result: LASV entry inh)
Cc1ccc(-c2cn3cccc(C)c3n2)cc1NS(=O)(=O)c1ccccc1	HCMV inh -85 (no result: HCV inh)
Cc1ccccc1OCc1nnc(SCc2cc(=O)c3cc(F)ccc3[nH]2)n1C	FMDV antiviral inconclusive, HCMV inh -61.6 (no result: Marburg entry inh, HCV inh)
CCc1ccccc1NC(=O)Cn1nnc(-c2nc(-c3ccncc3)no2)c1N	LASV entry inh inconclusive, HCMV inh inconclusive (no result: Marburg entry inh, HCV inh)
O=c1c2ccccc2cnn1Cc1ccc(Cl)c(Cl)c1	Marburg entry inh inconclusive (no result: LASV entry inh)
CC(=O)c1ccc(NC(=O)CSc2nccn2C2CCCC2)cc1	none (no result: Marburg entry inh, HCV inh)
O=C(CSc1ccc(S(=O)(=O)N2CCOCC2)cn1)Nc1ccc(F)c(F)c1	HCV inh 6.3µM, FMDV antiviral inconclusive (no result: Marburg entry inh, LASV entry inh)
CCN(CC)S(=O)(=O)c1ccc(NC(=O)COC(=O)c2ccc(NC(=O)CC#N)cc2)cc1	none (no result: Marburg entry inh, LASV entry inh)
COc1ccc(CCNc2nc(N3CCCCC3)nc(N3CCCCC3)n2)cc1OC	Marburg entry inh inconclusive, HCV inh 22µM, LASV entry inh inconclusive
CC1CCN(S(=O)(=O)c2ccc3c(c2)C(=NO)c2cc(S(=O)(=O)N4CCC(C)CC4)ccc2-3)CC1	Marburg entry inh inconclusive, HCV inh 2µM, FMDV antiviral inconclusive, LASV entry inh 2.5µM, HCMV inh -99
Cn1c(SCC(=O)NC2CCCC2)nnc1-c1ccccn1	none (no result: Marburg entry inh, LASV entry inh)
CC1(C)C(=O)C=C[C@@]2(C)C1=C(O)C(=O)[C@@]1(C)C2CC[C@@]2(C)C(c3ccoc3)C[C@H]3O[C@@]321 (some centres not stated)	FMDV antiviral 10µM (no result: Marburg entry inh, HCV inh, LASV entry inh, HCMV inh)
Cc1ccccc1CN1CC2=C(CCN(Cc3ccccc3)C2=O)N2CCN=C12	HCMV inh -99.3 (no result: Marburg entry inh, HCV inh, LASV entry inh)
COc1ccc(NC(C)=O)cc1S(=O)(=O)NCc1ccc2c(c1)OCO2	HCMV inh -88 (no result: Marburg entry inh, HCV inh, LASV entry inh)
COc1ccc(CNC(=O)C2CCCN(S(=O)(=O)N3CCC(C)CC3)C2)c(OC)c1 (configuration not stated)	HCMV inh active
CC(=O)OC1C=C[C@]2(C)C(CC(OC(C)=O)[C@@]3(C)C4=CC(=O)OC(c5ccoc5)[C@]4(C)CCC23)C1(C)C (some centres not stated)	none (no result: Marburg entry inh, HCV inh, LASV entry inh, HCMV inh)
CC1=C(C(=O)Nc2ccccc2)C2(CCCCC2)C(C#N)=C(SCC(N)=O)N1	none
CN(c1ccc(OCC(=O)Nc2nc3ccccc3s2)cc1)S(=O)(=O)c1ccccc1	HCV inh inconclusive, FMDV antiviral 11.2µM, HCMV inh inconclusive (no result: LASV entry inh)
O=C(CCS(=O)(=O)c1nc(-c2ccc3c(c2)OCO3)cc(C(F)(F)F)n1)Nc1ccc(Br)cc1	Marburg entry inh inconclusive, FMDV antiviral inconclusive, HCMV inh -99 (no result: HCV inh)
Cc1ccc(NC(=O)Cc2ccc3c(c2)OCCO3)cc1S(=O)(=O)N1CCCCC1	Marburg entry inh inconclusive, FMDV antiviral inconclusive, LASV entry inh inconclusive
Cc1ccc(NC(=S)NNC(=S)Nc2cccc(C(F)(F)F)c2)cc1	HCV inh inconclusive
O=C(Cc1ccccc1)Nc1ccc2c(c1)OC1(CCCC1)O2	Marburg entry inh inconclusive
Cc1ccc(N=C2NC(=O)/C(=C/c3cccnc3)S2)c(C)c1	FMDV antiviral inconclusive, LASV entry inh inconclusive, HCMV inh -80
O=C(NC(=S)Nc1cccc(C(F)(F)F)c1)c1csnn1	HCMV inh inconclusive
CC(OC(=O)Cc1c[nH]c2ccccc12)C(=O)Nc1ccc(S(N)(=O)=O)cc1 (configuration not stated)	Marburg entry inh inconclusive
COc1ccc(Br)c2c1-c1nc(NC(=O)c3ccccc3F)sc1C2	none (no result: HCV inh)
Cc1ccc(-n2c(C)cc(C(=O)CSc3nncs3)c2C)cc1	Marburg entry inh inconclusive, HCV inh inconclusive, LASV entry inh inconclusive, HCMV inh -71 (no result: FMDV antiviral)
COc1ccc(/C=C/C(=O)NC(=S)Nc2ccccc2C(=O)NC2CCCCC2)cc1	HCV inh 25µM, LASV entry inh inconclusive (no result: FMDV antiviral)
CCn1c(SCc2nc(-c3cccs3)no2)nnc1-c1c[nH]c2ccccc12	Marburg entry inh inconclusive, HCV inh inconclusive, FMDV antiviral 22µM, LASV entry inh 20µM, HCMV inh inconclusive
CN=C1S/C(=C\c2cccn2-c2cccc(Br)c2)C(=O)N1C	HCMV inh -65
COc1ccc(N2CCC(CNC(=O)Nc3ccc(OC)cc3OC)C2)cc1 (configuration not stated)	HCV inh inconclusive, HCMV inh -80
CCCCNc1nc2c(c(=O)n(C)c(=O)n2C)n1CCC	HCV inh inconclusive (no result: Marburg entry inh, LASV entry inh)
CCOC(=O)C1=CCN(S(=O)(=O)c2ccc(C)cc2)C1c1cccs1 (configuration not stated)	none (no result: Marburg entry inh, HCV inh, LASV entry inh)
Cc1ccc(NC(=O)CN2C(=O)NC(C)(C3CC3)C2=O)cc1S(=O)(=O)N1CCCCC1 (configuration not stated)	Marburg entry inh inconclusive, HCV inh inconclusive
O=[N+]([O-])c1ccc2c(c1)Cc1cc(F)ccc1-2	HCMV inh -94
COc1ccc(-c2cc(C(F)(F)F)nc(SCC(=O)NCCc3ccccc3)n2)cc1OC	none (no result: HCV inh)
COc1cc(Cl)c(CNC[C@H]2O[C@@H](n3cnc(C(N)=O)n3)[C@H](O)[C@@H]2O)c(Cl)c1O	none (no result: Marburg entry inh, LASV entry inh)
CN=c1scc(-c2ccc(F)cc2)n1/N=C/c1ccc(O)c(O)c1	Marburg entry inh 18µM, HCV inh 2.2µM, FMDV antiviral 1.3µM, LASV entry inh inconclusive, HCMV inh -67
O=C(NCCN1CCCCC1)c1cccc2c1C(=O)c1ccc(N3CCCC3)cc1S2(=O)=O	HCMV inh -65.0 (no result: Marburg entry inh, LASV entry inh)
CN(Cc1ccc(Cl)s1)C(=O)CCl	Marburg entry inh inconclusive, HCV inh inconclusive, FMDV antiviral 11.2µM, LASV entry inh 11.2µM
COc1ccc([C@]23Cc4cc(OC)c(OC)cc4[C@H](O2)C2=C(CC(C)(C)CC2=O)O3)cc1	none (no result: HCV inh, FMDV antiviral, LASV entry inh, HCMV inh)
Cc1cccc(CCNC(=O)CCc2c(C)nc3c(c(C)nn3-c3ccccc3)c2C)c1	Marburg entry inh inconclusive, FMDV antiviral inconclusive (no result: HCV inh)
CN(C(=S)Nc1ccc(SC(F)F)cc1)C(c1ccccc1)c1ccccc1	HCV inh inconclusive, HCMV inh -72.5 (no result: Marburg entry inh, LASV entry inh)
COc1ccccc1/C=N/NC(=O)CNC(=O)c1ccc(S(=O)(=O)N2CCCC2)cc1	none
COc1cc(N2CCCC2)c(OC)cc1C=O	HCV inh 11.2µM, HCMV inh inconclusive
C=CCOc1cccc(C(=O)/C=C2/C(=O)Nc3ccccc32)c1	HCV inh inconclusive, FMDV antiviral 28µM (no result: Marburg entry inh, LASV entry inh)
CN(C)c1ccc(C(=O)N2CCCC(Cn3cc(C(=O)N4CCCC4)nn3)C2)cc1 (configuration not stated)	none (no result: Marburg entry inh, HCV inh, LASV entry inh, HCMV inh)
